Results reported in PubChem BioAssay AID1053205 (Broad Institute, 2014).
Measured potencies and affinities stand elsewhere. Records with an inconclusive call do not appear. The source made the active and inactive calls.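 Rule for the calls: active = compounds lowering the FRET ratio whose fitted half-maximal concentration is at most twice their top tested dose; inconclusive = flat partial drop between 30 and 70 percent, or bad fit; inactive = the rest.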

The compounds below were run against Voltage-dependent L-type calcium channel subunit alpha-1D (Homo sapiens) (UniProt Q01668) (assay: disruptors of CaV1.3 IQ/ICDI domain association – cell-based, HEK293, YFP-IQ/CFP-ICDI FRET, cherry-picks, dose response (AID 1053205)). Settings: HEK293 YFP-IQ/CFP-ICDI FRET ratio, 10 min; series mostly up to 35 µM.
Voltage-dependent L-type calcium channel subunit alpha-1D (Homo sapiens), sequence (Q01668 whole entry, looked up, the tested form may be a part): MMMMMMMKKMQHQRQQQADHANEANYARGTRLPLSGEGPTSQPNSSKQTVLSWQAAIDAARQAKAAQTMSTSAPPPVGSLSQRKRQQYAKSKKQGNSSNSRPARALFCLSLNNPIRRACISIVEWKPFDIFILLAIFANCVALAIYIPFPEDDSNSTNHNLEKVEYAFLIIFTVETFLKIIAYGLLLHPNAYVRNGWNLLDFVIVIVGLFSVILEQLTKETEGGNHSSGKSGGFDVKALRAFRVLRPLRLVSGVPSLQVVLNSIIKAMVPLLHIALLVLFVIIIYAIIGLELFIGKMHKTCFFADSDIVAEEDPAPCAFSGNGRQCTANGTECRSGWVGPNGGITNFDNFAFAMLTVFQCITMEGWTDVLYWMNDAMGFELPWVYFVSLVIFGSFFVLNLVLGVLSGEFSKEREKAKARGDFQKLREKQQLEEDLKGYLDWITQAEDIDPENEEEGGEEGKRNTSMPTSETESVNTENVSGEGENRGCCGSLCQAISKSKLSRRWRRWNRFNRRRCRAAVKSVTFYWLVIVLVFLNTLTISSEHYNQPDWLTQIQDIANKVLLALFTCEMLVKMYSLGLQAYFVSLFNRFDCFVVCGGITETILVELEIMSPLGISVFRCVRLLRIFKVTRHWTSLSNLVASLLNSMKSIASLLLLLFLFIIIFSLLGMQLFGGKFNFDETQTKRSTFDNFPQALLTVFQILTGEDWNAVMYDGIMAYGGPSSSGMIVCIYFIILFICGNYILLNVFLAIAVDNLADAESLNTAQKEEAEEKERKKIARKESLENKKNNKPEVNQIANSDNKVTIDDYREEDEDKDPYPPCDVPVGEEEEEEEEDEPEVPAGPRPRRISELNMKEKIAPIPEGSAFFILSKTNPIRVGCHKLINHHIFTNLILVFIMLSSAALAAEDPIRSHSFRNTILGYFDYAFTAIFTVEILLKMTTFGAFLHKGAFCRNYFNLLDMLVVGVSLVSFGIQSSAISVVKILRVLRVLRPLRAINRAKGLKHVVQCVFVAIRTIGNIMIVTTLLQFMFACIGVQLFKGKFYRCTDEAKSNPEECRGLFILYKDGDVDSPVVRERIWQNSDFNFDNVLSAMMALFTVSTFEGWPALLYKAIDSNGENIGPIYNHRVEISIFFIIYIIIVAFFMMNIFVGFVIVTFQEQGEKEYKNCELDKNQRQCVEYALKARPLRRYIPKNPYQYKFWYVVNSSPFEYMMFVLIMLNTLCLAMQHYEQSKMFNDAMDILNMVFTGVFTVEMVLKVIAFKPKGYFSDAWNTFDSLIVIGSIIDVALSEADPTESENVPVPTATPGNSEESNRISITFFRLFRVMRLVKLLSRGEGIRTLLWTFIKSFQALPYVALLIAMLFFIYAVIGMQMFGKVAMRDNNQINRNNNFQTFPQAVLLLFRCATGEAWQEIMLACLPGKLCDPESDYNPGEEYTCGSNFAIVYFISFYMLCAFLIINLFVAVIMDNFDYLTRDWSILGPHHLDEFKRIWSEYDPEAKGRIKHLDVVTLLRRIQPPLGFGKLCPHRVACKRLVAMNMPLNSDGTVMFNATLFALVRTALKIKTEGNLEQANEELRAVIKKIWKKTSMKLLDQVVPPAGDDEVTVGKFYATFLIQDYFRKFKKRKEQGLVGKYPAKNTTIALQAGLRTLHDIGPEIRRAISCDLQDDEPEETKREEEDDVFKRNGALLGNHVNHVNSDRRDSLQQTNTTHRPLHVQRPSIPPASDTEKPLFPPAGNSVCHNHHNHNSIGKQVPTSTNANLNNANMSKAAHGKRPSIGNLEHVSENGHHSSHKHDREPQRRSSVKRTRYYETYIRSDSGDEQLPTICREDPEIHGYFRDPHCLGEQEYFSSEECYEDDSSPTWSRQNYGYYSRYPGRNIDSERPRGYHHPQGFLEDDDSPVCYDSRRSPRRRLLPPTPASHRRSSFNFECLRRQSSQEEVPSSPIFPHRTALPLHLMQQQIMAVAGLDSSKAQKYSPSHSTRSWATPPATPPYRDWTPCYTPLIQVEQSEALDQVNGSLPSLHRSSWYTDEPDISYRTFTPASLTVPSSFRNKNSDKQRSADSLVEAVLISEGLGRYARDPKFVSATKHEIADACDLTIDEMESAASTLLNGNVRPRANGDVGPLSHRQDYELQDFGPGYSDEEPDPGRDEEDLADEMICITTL

| Structure (SMILES) | outcome |
| --- | --- |
| O=C(O)c1ccc(N2N=C(c3ccccc3)CC2c2ccccc2)cc1 (configuration not stated) | inactive |
| CC1(C)CC(=O)C2=C(C1)OC(N)=C(C#N)[C@@H]2c1ccccc1[N+](=O)[O-] | inactive |
| CC(=O)c1cc2ccc(O)cc2oc1=O | inactive |
| N=c1oc2cc(O)ccc2cc1C(=O)Nc1ccc(Br)cc1 | inactive |
| CCOc1ccc(C(=O)c2cc3ccc(O)cc3oc2=O)cc1 | inactive |
| Cc1oc(/N=C/c2ccc(F)cc2)c(C#N)c1C | inactive |
| CCCCN(CCCC)CC(O)Cn1c2ccccc2c(=O)c2ccccc21 (configuration not stated) | inactive |
| Cc1cccn2c(=O)c3cc(C(=O)NCc4ccc(F)cc4)c(=N)n(CCCN4CCOCC4)c3nc12 | inactive |
| N#Cc1ccc(/C=C\c2nccc3c2[nH]c2ccccc23)cc1 | inactive |
| S=C(NCC1CCCO1)N1CCN(Cc2ccccc2Cl)CC1 (configuration not stated) | inactive |
| CCOC(=O)C(NC(=O)c1ccccc1)(OCC1(CC)COC1)C(F)(F)F (configuration not stated) | inactive |
| [O-]/[N+](=C/c1ccccc1)c1ccccc1 | inactive |
| CCc1nc2ccc(C(=O)NCCc3c[nH]c4ccccc34)cn2c1N(C=O)CCC(C)C | inactive |
| Cc1c(O)ccc2cc(S(=O)(=O)c3ccccc3)c(=O)oc12 | inactive |
| N#Cc1c2ccc(O)cc2n2ccccc12 | inactive |
| CN1CCc2c(sc(NC(=O)C3CCCCC3)c2C(N)=O)C1 | inactive |
| COc1ccc(NC(=O)C2CCC(CNS(=O)(=O)c3cccs3)CC2)cc1 (configuration not stated) | inactive |
| Cc1cc(OC(=O)c2ccccc2Cl)ccc1N1C(=O)CCC1=O | inactive |
| Cc1cc(-c2nc3cccnc3s2)ccc1NS(=O)(=O)c1cccs1 | inactive |

| Structure (SMILES) | outcome |
| --- | --- |
| Cc1ccc2nc3c(cc(C(N)=S)c(=N)n3CCCOC(C)C)c(=O)n2c1 | inactive |
| N#CC(C#N)=C1C=CC=CN1/C(=C\c1ccccc1)C(=O)c1cccs1 | inactive |
| Cc1cc(C)nc(SCC(=O)Nc2ccc(S(=O)(=O)Nc3onc(C)c3C)cc2)n1 | inactive |
| COc1ccc(CCNC(=O)CSc2cn(Cc3cccc(C)c3)c3ccccc23)cc1OC | inactive |
| CCOC(=O)c1c2ccc(OCC(=O)NN)cc2n2ccccc12 | inactive |
| COc1ccc(C2CC(c3cccs3)=NN2c2nc(C)c(C(C)=O)s2)cc1OC (configuration not stated) | inactive |
| COc1cc2sc3cc(NCC[C@@H]4CCCN4C)ccc3c(=O)c2cc1OC | inactive |
| Cc1ccc2c(c1)-c1c(cnn1CC(=O)Nc1ccccc1N1CCN(C)CC1)CO2 | inactive |
| CCCOc1ccc(C(=O)NNC(=S)NC(=O)c2ccco2)cc1 | inactive |
| CCC(Sc1nc(N)c(NC(=O)c2ccc(OC)cc2)c(=O)[nH]1)C(=O)O (configuration not stated) | inactive |
| CC1CC(C)CN(CCCNC(=O)CCC(=O)N2CC(C)Oc3ccccc32)C1 (configuration not stated) | inactive |
| O=C(NCc1nnnn1-c1ccc(Cl)cc1)C1CC(=O)N(c2ccc(F)cc2)C1 (configuration not stated) | inactive |
| CSc1ccc(Cl)c(C(=O)N2CCOc3ccccc32)c1 | inactive |
| O=c1oc2c(CN3CCN(CCO)CC3)c(O)ccc2cc1-c1ccccn1 | inactive |
| O=C(NCc1cc(C(F)(F)F)ccc1Cl)c1cccc2c1C(=O)c1ccc(Cl)cc1S2(=O)=O | inactive |
| CSC1=NSC2=NC(=O)/C(=C/c3coc4ccc(O)cc4c3=O)C(=N)N12 | inactive |
| O=C(Cc1csc(-c2ccccc2)n1)NCc1ccccc1F | inactive |
| CCOc1ccc(NC(=O)CN(C)C(=O)CCCNC(=O)c2ccc(Cl)cc2)cc1OCC | inactive |
